Results filed as inconclusive are left out. Active and inactive are the calls of the source. The calls were made as follows, unless noted: active = hit-call score of the fitted dose curve at least 0.9, where 1 is the maximum; inconclusive = response in the unintended direction; inactive = score below 0.9.

The values below come from PubChem BioAssay (EPA / NIEHS).

Read-out in test [1]: UDP glucuronosyltransferase (UGT1A6), UGT1A6 (gene 54578)
Kind of test: LTEA_HepaRG_UGT1A6: Life Technologies and Expression Analysis (LTEA) Assay for UDP glucuronosyltransferase (UGT1A6) using HepaRG (AID 2283539; active = hit-call score of the fitted dose curve at least 0.9, where 1 is the maximum; inactive = score below 0.9). To be noted: mRNA level, 48 h; actives raise or lower the signal. In outline: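 Measures mRNA change in HepaRG hepatic cells exposed 48 h to chemicals (eight-point, maximum 100 uM, 0.5% DMSO vehicle) in serum-free induction medium. Expression normalized to endogenous controls; DMSO served as negative control and baseline.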

Read-out in test [2]: X-box binding protein 1 (XBP1), XBP1 (gene 7494)
Kind of test: LTEA_HepaRG_XBP1: Life Technologies and Expression Analysis (LTEA) Assay for X-box binding protein 1 (XBP1) using HepaRG (AID 2283540; active = hit-call score of the fitted dose curve at least 0.9, where 1 is the maximum; inactive = score below 0.9). The note with it: mRNA level, 48 h; actives raise or lower the signal. The method, boiled down:
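Eight concentrations (half-log, highest 100 uM, 0.5% DMSO) tested in duplicate on HepaRG cells over 48 h in serum-free induction medium; qRT-PCR of XBP1 normalised to ACTB, GAPDH, POLR2A.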

Test [3] can be described thus: LTEA_HepaRG_LDH_cytotoxicity: Cytotoxicity Assessment in the Life Technologies and Expression Analysis (LTEA) Assay (AID 2283563).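 As to AC50: LDH activity released into spent culture medium as a marker of cell death.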 The method, boiled down:
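Spent-medium LDH after 48 h chemical exposure of HepaRG cells in serum-free induction medium; eight concentrations, half-log dilutions from 100 uM, duplicate wells, fitted upward relative to 0.5% DMSO.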

Test [4] in a line: ATG_XTT_Cytotoxicity: Cytotoxicity Assessment in the Attagene TRANS-FACTORIAL HepG2 Assay (AID 2283584). The method, boiled down: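 24 h chemical exposure of reporter-transfected HepG2; XTT signal loss vs DMSO indicates cytotoxicity.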
Test [5] in a line: TOX21_p53_BLA_p2_viability: Viability Assessment in the Tox21 HCT-116 p53 Agonism Beta-lactamase Assay, Phase 2 (AID 2283591).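 Also: compound exposure lasted 16 h at 37 °C; actives lower the ATP signal meaning cytotoxicity.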 In outline: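 HCT116 p53-bla cells, 4000/well, dosed after 5 h plating (217-fold dilution of DMSO stocks) and incubated 16 h at 37C. Viability taken as cellular ATP by CellTiter-Glo luminescence after 30 min RT; signal loss marks cytotoxicity.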
The target of test [6] is Cellular tumor antigen p53 (Homo sapiens) (UniProt P04637). Kind of test: TOX21_p53_BLA_p2_ratio: Tox21 HCT-116 p53 Agonism Beta-lactamase Assay, Ratio, Phase 2 (AID 2283592). The method, boiled down: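 Human colon HCT116 cells with an inducible p53 beta-lactamase reporter are exposed to test chemicals for 16 h at 37C. Reporter induction is read as the 460/530 nm emission ratio after CCF4-AM loading, normalized to DMSO.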
Cellular tumor antigen p53 (Homo sapiens), sequence (P04637 whole entry, looked up): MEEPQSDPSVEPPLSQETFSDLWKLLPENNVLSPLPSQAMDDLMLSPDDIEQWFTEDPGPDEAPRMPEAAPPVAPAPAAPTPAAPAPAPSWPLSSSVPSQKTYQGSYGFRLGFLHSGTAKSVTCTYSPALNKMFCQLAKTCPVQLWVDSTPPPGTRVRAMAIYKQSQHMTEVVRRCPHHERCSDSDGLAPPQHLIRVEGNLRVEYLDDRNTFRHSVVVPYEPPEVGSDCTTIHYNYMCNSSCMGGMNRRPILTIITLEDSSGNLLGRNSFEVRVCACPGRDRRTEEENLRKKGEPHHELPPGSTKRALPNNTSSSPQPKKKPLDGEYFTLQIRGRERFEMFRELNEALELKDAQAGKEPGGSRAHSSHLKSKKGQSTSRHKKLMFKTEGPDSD

Test [7] shares this target. Kind of test: TOX21_p53_BLA_p3_ratio: Tox21 HCT-116 p53 Agonism Beta-lactamase Assay, Ratio, Phase 3 (AID 2283596). The method, boiled down: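 HCT116 p53-bla cells (4000/well) given compound in DMSO (217-fold dilution) after 5 h, incubated 16 h at 37C. CCF4-AM substrate 2 h at room temperature; 460/530 nm emission ratio, gain fitted against DMSO.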
Test [8] can be described thus: TOX21_p53_BLA_p4_viability: Viability Assessment in the Tox21 HCT-116 p53 Agonism Beta-lactamase Assay, Phase 4 (AID 2283597).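 Also: hits lower the luminescence signal meaning cytotoxicity.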 In outline: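 Luminescent ATP readout (CellTiter-Glo, 30 min, room temperature) in the same wells as the p53 bla ratio. HCT116 cells were treated for 16 h at 37C with DMSO-dissolved compounds.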
The target in test [9] is Cellular tumor antigen p53 (Homo sapiens) (UniProt P04637). Description: TOX21_p53_BLA_p5_ratio: Tox21 HCT-116 p53 Agonism Beta-lactamase Assay, Ratio, Phase 5 (AID 2283599). In outline:
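HCT-116 p53-bla cells (4000/well) plated 5 h, dosed with compound (217-fold DMSO dilution) for 16 h at 37 C; CCF4-AM substrate 2 h at room temperature. Activity is the 460/530 nm emission ratio (405 nm excitation), fitted in gain-of-signal direction versus DMSO.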

Test [10] is described as follows: TOX21_p53_BLA_p5_viability: Viability Assessment in the Tox21 HCT-116 p53 Agonism Beta-lactamase Assay, Phase 5 (AID 2283600). In outline: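 Seeded cells (4000/well) settle 5 h before compound addition. Plates then incubate 16 h at 37C, receive FRET substrate for 2 h, and finally CellTiter-Glo, with luminescence measured after a 30 min room-temperature incubation.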

The target of test [11] is Cellular tumor antigen p53 (Homo sapiens) (UniProt P04637). Kind of test: TOX21_p53_BLA_p4_ratio: Tox21 HCT-116 p53 Agonism Beta-lactamase Assay, Ratio, Phase 4 (AID 2283601). The method, boiled down: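 HCT-116 p53 beta-lactamase reporter cells (4000/well) preincubated 5 h, then compound (217-fold dilution of DMSO stock) for 16 h at 37C. CCF4-AM substrate added 2 h at room temperature; 460/530 nm emission ratio fitted upward versus DMSO.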

The nature of test [12]: Tanguay_ZF_120hpf_MORT_legacy: (Legacy) Oregon State University Tanguay Lab 120 Hour Post-fertilization zebrafish Assay for Mortality (AID 2283633).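 As to AC50: fitted as increase in binary mortality versus DMSO negative control.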 The method, boiled down:
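Single dechorionated Tropical 5D embryos were held with test chemical (0.64% DMSO final) from 6 to 120 hpf at 28C under foil. Deaths at 24 or 120 hpf were recorded as binary calls, analysed for increase over DMSO controls.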

Test [13] in a line: Tanguay_ZF_120hpf_YSE_legacy: (Legacy) Oregon State University Tanguay Lab 120 Hour Post-fertilization zebrafish Assay for Yolk Sac Edema (AID 2283634).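 As to AC50: actives raise the incidence of yolk sac edema above the DMSO baseline.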 The method, boiled down: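 Single dechorionated embryos were held in sealed plates at 28C with test chemical (0.64% DMSO final) from 6 hpf until 120 hpf. Edema of the yolk sac was then recorded as a binary endpoint; non-mortality endpoints were skipped for dead embryos.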

The nature of test [14]: Tanguay_ZF_120hpf_AXIS_legacy: (Legacy) Oregon State University Tanguay Lab 120 Hour Post-fertilization zebrafish Assay for Body Axis Malformation (AID 2283635). The method, boiled down: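 Each dechorionated embryo was exposed alone from 6 hpf, with DMSO at 0.64% (vol/vol) and trimethyltin chloride 5 uM as positive control. Axis malformation was recorded at 120 hpf unless the embryo had died.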

A short description of test [15]: Tanguay_ZF_120hpf_EYE_legacy: (Legacy) Oregon State University Tanguay Lab 120 Hour Post-fertilization zebrafish Assay for Eye Malformation (AID 2283636).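 Also: binary presence or absence of eye malformation scored by brightfield in 120 hpf larvae.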 The method, boiled down: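 Dechorionated Tropical 5D zebrafish embryos, one per well from 6 hpf, static exposure to 120 hpf at 28C, 0.64% DMSO. Eye malformation scored present/absent by brightfield; dead embryos not scored.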

Test [16] in a line: Tanguay_ZF_120hpf_SNOU_legacy: (Legacy) Oregon State University Tanguay Lab 120 Hour Post-fertilization zebrafish Assay for Snout Malformation (AID 2283637). In outline:
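Dechorionated tropical 5D wild-type zebrafish embryos exposed statically from 6 to 120 hpf at 28C, one per well, in 0.64% DMSO. Snout malformation scored as present/absent by brightfield at 120 hpf; dead embryos not scored.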

The nature of test [17]: Tanguay_ZF_120hpf_JAW_legacy: (Legacy) Oregon State University Tanguay Lab 120 Hour Post-fertilization zebrafish Assay for Jaw Malformation (AID 2283638). The method, boiled down: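 Wild-type 5D embryos, chorion removed at 4 hpf, dosed singly from 6 hpf; 28C static, sealed, foil-covered, to 120 hpf. Endpoint: jaw defect yes/no (brightfield); mortality excludes scoring.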

Test [18] can be described thus: Tanguay_ZF_120hpf_PE_legacy: (Legacy) Oregon State University Tanguay Lab 120 Hour Post-fertilization zebrafish Assay for Pericardial Edema (AID 2283640).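 As to AC50: potency for increased incidence of pericardial edema versus DMSO baseline.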 The method, boiled down:
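Zebrafish larvae are exposed from early development to 120 hpf at 28C, with 0.64% DMSO final. Each surviving larva receives a yes/no pericardial edema call by brightfield imaging, analysed relative to the DMSO baseline.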

Test [19] can be described thus: TOX21_p53_BLA_p3_viability: Viability Assessment in the Tox21 HCT-116 p53 Agonism Beta-lactamase Assay, Phase 3 (AID 2283593).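 Also: cells exposed to compound for 16 h before reading.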 In outline:
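HCT116 cells, 4000/well, dosed 5 h after plating by pin transfer (217-fold dilution from DMSO stock) and incubated 16 h at 37C, 5% CO2. Viability read as ATP luminescence with CellTiter-Glo after 30 min at room temperature.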

Test [20] can be described thus: Tanguay_ZF_120hpf_OTIC_legacy: (Legacy) Oregon State University Tanguay Lab 120 Hour Post-fertilization zebrafish Assay for Otic Vesicle Malformation (AID 2283639). The method, boiled down:
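Tropical 5D wild-type zebrafish embryos were exposed statically in sealed, foil-covered plates at 28C until 120 hpf, with 0.64% (vol/vol) DMSO final. Otic vesicle malformation was scored present/absent by brightfield microscopy, with DMSO as baseline.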

`CC(=O)OC/C=C(\C)CCC=C(C)C`: the result in [1], in test [2], in test [3], in test [4], in [5] and in test [6] was inactive. Also, the outcome in test [7], in test [8], in test [9], in test [10], in test [11] and in [12] was inactive. In addition, the outcome in [13], in test [14], in test [15], in [16], in [17] and in test [18] was inactive.

In the case of `NS(=O)(=O)c1cc2c(cc1Cl)NCNS2(=O)=O`, the outcome in [1], in test [2], in [3], in test [5], in [6] and in test [19] was inactive. The outcome in [7], in test [8], in test [9], in [10], in [11] and in test [12] was inactive. Further, the compound was classed as inactive in test [13], in [14], in test [15], in test [17] and in [20].

In the case of `CC(=O)Oc1ccccc1C(=O)O`, the result in test [1], in test [2], in [3], in [5], in test [6] and in test [19] was inactive. The result in test [7], in test [8], in test [9], in [10], in [11] and in test [12] was inactive. Also, the compound was classed as inactive in test [13], in test [14], in [17] and in [18].

Broadly, the AC50 is the concentration at which the activity in the assay is half-maximal. Consider `COc1cc(-c2nc(NC(=O)c3cc4cc(C)cc(C)c4n3CC(=O)O)sc2CCC2CCCCC2)c(OC)cc1Cl`, for which the AC50 was 7.34 µM (active) in test [1]; 19.6 µM (active) in [2]; 9.05 µM (active) in test [3]; 1.65 µM (active) in [5]; 2.2 µM (active) in test [6]; 5.1 µM (active) in test [19]. Further, the AC50 was 7.74 µM (active) in test [7]; 2.1 µM (active) in test [8]; 9.04 µM (active) in test [9]; 3.51 µM (active) in test [10]; 3.39 µM (active) in test [11]. Besides, the call in test [12], in [13], in [14], in [15], in test [17] and in [20] was inactive. Further, the compound was classed as inactive in test [18].

For `Clc1cc(Cl)c(Cl)cc1Cl`, the compound was called inactive in [1], in test [2], in test [3], in test [4], in test [5] and in test [19]. The result in test [7], in test [8], in test [9], in test [10], in test [11] and in test [12] was inactive. In addition, the compound was called inactive in test [15], in test [17], in test [20] and in test [18].

Consider `C=CCOC(=O)c1ccccc1C(=O)OCC=C`, for which the call in test [1], in test [2], in test [3], in test [4], in test [5] and in test [6] was inactive. Also, the result in test [7], in [9], in test [10], in [11], in [14] and in test [15] was inactive. Moreover, the compound was called inactive in test [16], in [17] and in test [20]. In addition, the AC50 was 13.9 µM (active) in test [12], 30.9 µM (active) in [13] and 46.9 µM (active) in test [18].

For `Cc1ccc2ncccc2c1`, the compound was classed as inactive in test [1], in test [2], in test [3], in [4], in test [6] and in [7]. Moreover, the compound was called inactive in test [8], in [9], in [10], in [11], in test [12] and in test [13]. For the same compound, the call in test [14], in test [15], in test [16], in [17], in [20] and in test [18] was inactive.
